High-throughput results (PubChem BioAssay)
VDR inhibitor: blocks the human vitamin D receptor. P11473. Potency, µM, for inactives: max response, negative = inhibition, most hits filed as inhibitors. VDR-SRC2-3 peptide fluorescence polarization, 2 h. 400,000 compounds, 0.93% hits
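Two reagent solutions held at 4 deg C in the dark were dispensed, compounds pinned at 23 nl, and the mixture incubated 2 h at room temperature. Read-out: fluorescence polarization of VDR–SRC2-3 peptide binding.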
DT40 TDP1 CPT: DT40-hTDP1 cell growth loss with CPT | chicken DT40 Tdp1-/-;hTDP1 cells + 20 nM CPT, ATP luminescence, 48 h | Potency, µM (series often up to 46.2 µM), without a hit: top-dose activity change, negative = growth inhibition, hits mostly inhibitors | 420,000 compounds, 12% hits | AID 686979; further: nearly all actives have a fitted effect of over 55% in size
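Chicken DT40 Tdp1-/- cells stably complemented with human TDP1 were seeded at 400 cells/well in medium containing 20 nM camptothecin, exposed to pin-transferred compounds, and grown at 37 °C for at least 48 hr. Viability was read as ATP luminescence.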
TDP1 block: inhibitors of human tyrosyl-DNA phosphodiesterase TDP1. Q9NUW8. recombinant TDP1, AlphaScreen DNA substrate cleavage. Potency, µM (doses to about 130 µM), for the others: at the top dose activity change, negative = inhibition, actives largely listed as inhibitors. 350,000 compounds, 0.28% hits; further: nearly all actives have a fitted effect of over 40% in size
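Here, a 5' biotin and 3' phosphotyrosine-FITC DNA oligonucleotide reports Tdp1 activity: intact substrate bridges AlphaScreen beads, while cleavage leaves a 3' phosphate and drops signal. All incubations at room temperature.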
KAT2A inh: GCN5L2 (KAT2A) acetyltransferase inhibition. Potency, µM (series often up to 58.9 µM), inactives show top-dose activity change, negative = inhibition, hits mostly inhibitors. Q92830. 390,000 compounds, 0.21% hits. GCN5L2 HAT assay, ThioGlo1 CoA-SH fluorescence. AID 504327
Target sequence (Q92830 whole entry, looked up): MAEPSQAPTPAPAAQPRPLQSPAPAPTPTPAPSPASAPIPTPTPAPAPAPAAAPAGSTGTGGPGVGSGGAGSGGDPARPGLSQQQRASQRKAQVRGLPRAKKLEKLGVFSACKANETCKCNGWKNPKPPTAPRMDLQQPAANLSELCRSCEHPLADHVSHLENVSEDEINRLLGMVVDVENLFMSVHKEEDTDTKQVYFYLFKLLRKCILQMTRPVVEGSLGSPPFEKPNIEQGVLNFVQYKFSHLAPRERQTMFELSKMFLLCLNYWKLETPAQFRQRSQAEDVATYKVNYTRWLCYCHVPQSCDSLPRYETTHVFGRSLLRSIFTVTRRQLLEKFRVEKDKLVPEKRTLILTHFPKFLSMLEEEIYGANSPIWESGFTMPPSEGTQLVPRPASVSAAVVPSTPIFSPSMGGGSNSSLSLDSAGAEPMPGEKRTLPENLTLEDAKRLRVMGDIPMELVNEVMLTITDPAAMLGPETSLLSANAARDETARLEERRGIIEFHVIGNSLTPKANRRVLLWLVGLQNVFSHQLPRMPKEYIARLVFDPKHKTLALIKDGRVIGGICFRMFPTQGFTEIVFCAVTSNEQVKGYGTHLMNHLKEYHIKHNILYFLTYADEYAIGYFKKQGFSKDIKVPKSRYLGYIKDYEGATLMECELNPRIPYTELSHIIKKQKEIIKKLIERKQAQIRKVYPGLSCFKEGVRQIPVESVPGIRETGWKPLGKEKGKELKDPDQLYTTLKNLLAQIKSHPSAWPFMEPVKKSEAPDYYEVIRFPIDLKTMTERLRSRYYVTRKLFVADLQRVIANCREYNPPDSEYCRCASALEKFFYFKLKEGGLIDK
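Enzyme at 20nM final was mixed with library compounds for 15 min at room temperature. Peptide H3(1-25) at 75uM, acetyl-CoA at 70uM and ThioGlo1 at 50uM were then added. Plates were read immediately and after 20 min (Ex340nm/Em540nm).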
PLK1 PBD inh: inhibitors of human PLK1 polo-box domain binding; P53350; Plk1 PBD binding of FITC phosphopeptide, fluorescence polarization; Potency, µM, for the others: max response, negative = inhibition, hits mostly inhibitors; 360,000 compounds, 2.8% hits; AID 720504; further: series mostly up to about 57 µM; nearly all actives have a fitted effect of over 65% in size
DT40 TDP1 no CPT: qHTS for Inhibitors of human tyrosyl-DNA phosphodiesterase 1 (TDP1): qHTS in cells in absence of CPT; Potency, µM (titrated, usually from 46.2 µM), for inactives: top-dose activity change, negative = growth inhibition, actives largely listed as inhibitors; AID 686978, 2013; DT40 Tdp1-/- hTDP1 cells, no CPT, ATP luminescence, 48 h; 420,000 compounds, 15% hits; further: nearly all actives have a fitted effect of over 55% in size
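DT40 Tdp1-/-;hTDP1 cells, no CPT (DMSO vehicle only), 400 cells/well; compounds pin-transferred; ≥48 hr, 37 °C; CellTiter-Glo 30 min RT dark, luminescence read.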
* hit, by the source's call; ? = inconclusive; . = no result given; ! = not confirmed by another sample; [ ] = dose if it differs, or a comment. Shown are actives, neighbours in structure and some others; about 18% of the full set was active somewhere. The call rests on the fitted dose curve; in most records, active means well fitted curve in the direction sought with a large enough effect; inconclusive means small, poorly fitted or top-dose-only effect, or another doubt; inactive means no such curve, though single readings can be large; an effect the other way counts as inactive or inconclusive. On the % scale 0 is the no-effect control and ±100 the full control effect; potency means the concentration at half of the fitted maximal effect.

SMILES | VDR inhibitor | DT40 TDP1 CPT | TDP1 block | KAT2A inh | PLK1 PBD inh | DT40 TDP1 no CPT
COc1cc2c(C(=O)N3CCN(c4ccccc4)CC3)c(C)oc2cc1Br | 8% | ? | 6% | -12% | -8% | 18µM*
CCc1ccc(CN2CCCC(CCC(=O)N3CCN(c4ccccn4)CC3)C2)o1 (stereo not given) | 13% | ? | . | 2% | -1% | 16µM*
CCOP(=O)(OCC)C(C)(C)NC(=O)Nc1ccc(Cl)c(Cl)c1 | 0% | -18% | 3% | 0% | -8% | ?
CCN(CC)c1ncnc2c1cnn2-c1cc(Cl)ccc1C | 1% | 21µM* | 8% | -4% | . | 21µM*
COc1cc(CNCCc2ccccc2F)ccc1OCc1ccc(Cl)nc1 | -10% | 15µM* | 2% | -2% | 1% | 23µM*
Cc1c(C)c2c(OCC(=O)N3CCC(C(=O)O)CC3)cc3c(c2oc1=O)CCC(C)(C)O3 | 1% | -17% | . | 16µM* | -10% | -11%
CC1CCN(c2c(NCc3ccc(C(=O)N4CCc5ccccc54)cc3)c(=O)c2=O)CC1 | -11% | 5.2µM* | 5% | 1% | -4% | 5.8µM*
CC1(C(=O)N2Cc3ccccc3C2)CCN1C(=O)C1(c2ccccc2)CC1 (stereo not given) | . | ? | . | . | 7% | 21µM*
CCn1c(SCC(=O)Nc2nc3ccc(OC)cc3s2)nc2c1c(=O)n(C)c(=O)n2C | 0% | 18µM* | 3% | -5% | -13% | ?
Cc1ccc(NC(=O)c2ccccc2O)cc1 | 10% | ? | 2% | -4% | -9% | ?
CCCCc1ccc(Nc2ncnc3nc[nH]c23)cc1 | -20% | -23% | 4% | -12% | 2% | -26%
COc1ccc(-c2n[nH]c3c2cnc2ccc(F)cc23)cc1 | 10% | -2% | -1% | 14% | . | 8%
CCC(=O)NCc1nc2ccccc2n1Cc1ccccc1 | 7% | ? | 0% | -3% | . | -15%
CN1CCN(c2ccc(NC(=O)c3ccc(C(F)(F)F)cc3)cn2)CC1 | -17% | -11% | -3% | -9% | -13% | -18%
C[C@@H]1CCCCO[C@@H](CN(C)S(=O)(=O)c2ccccc2)[C@@H](C)CN([C@H](C)CO)C(=O)c2cc(NS(=O)(=O)c3ccc(F)cc3)ccc2O1 | . | ? | . | . | -15% | 21µM*
COC(=O)C1=C(C)NC(=O)/C1=C\c1cc(C)n(-c2cccc(C)c2)c1C | 1% | ? | 10% | -14% | -4% | 16µM*
Cc1nc2cnc(N(C)C)nc2n(C2CC2)c1=O | -5% | -12% | . | -16% | . | 1%
O=C(Nc1ccccc1)N1CCN(c2ccc(C(F)(F)F)cn2)CC1 | 16% | 7.3µM* | 1% | -7% | -2% | 23µM*
Cc1ccc(-c2nn(CC(=O)NCc3cc(-c4nn(C)c(=O)c5ccccc45)ccc3C)c(=O)c3ccccc23)cc1 | -1% | 15µM* | 0% | -1% | -1% | 13µM*
NC(=S)NN=Cc1nccc2c(N)cccc12 | . | 1.8µM* | . | . | -9% | 1.2µM*
COc1cccc(NC(=O)c2oc3ccccc3c2NC(=O)c2ccc(OC(C)C)cc2)c1 | 6% | ? | 6% | -13% | . | ?
Cc1nc2c(C)c(C)c(C)c(C)c2nc1C | -14% | 7% | 1% | 11% | 2% | -5%
Cc1ccc(-c2cc(=O)c3ccccc3[nH]2)cc1 | 0% | 16µM* | 7%[234 µM] | -23%[135 µM] | -6% | 9.2µM*
O=C1NC(=O)C2(CCCCCC2)N1 | -6% | -2% | . | . | 1% | -3%
Nc1cc2c(cc1N)-c1ccccc1C2 | 18% | ? | . | . | -12% | 16µM*
SMILES | VDR inhibitor | DT40 TDP1 CPT | TDP1 block | KAT2A inh | PLK1 PBD inh | DT40 TDP1 no CPT
CCn1c(CNC(=O)c2ccc(OC)cc2)nnc1SCC(=O)Nc1ccccc1 | -5% | 12% | 1% | 1% | . | -11%
Cc1nc2sc(C(c3ccco3)N3CCN(c4ccccc4)CC3)c(O)n2n1 (stereo not given) | -1% | ? | 2% | -13% | 4% | -28%
COc1ccc(-c2cc(C(=O)Nc3ccc(C)c(C)c3)no2)cc1 | 24% | ? | . | 9% | -7% | ?
CCCC1OC2C[C@@H]3[C@H]4CCC5=CC(=O)C=C[C@]5(C)[C@H]4C(O)C[C@]3(C)[C@]2(C(=O)CO)O1 (stereo not given in full) | 6% | 11µM* | 2% | . | . | ?
Cc1ccc(NC(=O)CSc2nc(-c3ccco3)cc(C(F)(F)F)n2)cc1 | -9% | 2.1µM* | -1% | -6% | . | 3.3µM*
Cc1ccc(S(=O)(=O)Cc2cc(F)c([N+](=O)[O-])cc2[N+](=O)[O-])cc1 | -8% | 3.7µM* | 17% | -10% | 2.4µM* | 2.9µM*
O=S(=O)(c1ccc2ccccc2c1)N1CCN(C(=S)Nc2ccc(F)c(Cl)c2)CC1 | -9% | ? | 1% | -5% | -9% | ?
CC(=O)Nc1c2c(nn1-c1ccccc1)CSC2 | 8% | 3% | 2% | -5% | -2% | 1%
CC(=O)Nc1ccc(CN2C(=O)C(C)ON=C2c2ccccc2-c2ccco2)cc1 (stereo not given) | . | ? | . | . | -5% | ?
CC(C)C[C@H](NC(=O)[C@H](CCCCN)NC(=O)[C@H](CCCNC(=N)N)NC(=O)[C@H](C)NC(=O)[C@H](CO)NC(=O)[C@H](CCCCN)NC(=O)[C@H](CCCNC(=N)N)NC(=O)[C@H](C)NC(=O)CNC(=O)[C@@H](NC(=O)[C@H](Cc1ccccc1)NC(=O)CNC(=O)CNC(=O)[C@@H](N)Cc1ccccc1)[C@H](C)O)C(=O)N[C@@H](C)C(=O)N[C@@H](CC(N)=O)C(=O)N[C@@H](CCC(N)=O)C(=O)O | -1% | 0%[4.12 µM] | 9% | -5% | . | -5%[4.12 µM]
Cc1c(NC(=O)c2ccc(CC(C)C)o2)c(=O)n(-c2ccccc2)n1C | 8% | 24% | . | -5% | -2% | 0%
CCC(c1nnnn1C1CCCC1)N1CCN(c2cccc(OC)c2)CC1 (stereo not given) | 2% | ? | 0% | 0% | -5% | 16µM*
OCc1cc(C(O)CNCCCCCCOCCCCc2ccccc2)ccc1O (stereo not given) | 1% | 19µM*! | 0% | -8% | -15% | 13µM*
COc1ccc(-n2c(=O)c(-c3cn(C)c4ccccc34)nc3cncnc32)cc1 | -17% | 1% | . | -18% | . | -10%
O=C1NN(c2cccc(Br)c2)C(=O)/C1=C\c1ccc(O)cc1 | ? | -12% | . | 9% | 24µM* | 1%
CC1(C(=O)NCCC#N)CCN1C(=O)CC(c1ccccc1)c1ccccc1 (stereo not given) | . | -24% | . | . | 2% | ?
Cc1cc(OC(=O)c2ccccc2Br)cc(=O)n1C | -7% | 21µM* | -2% | -2% | 21µM* | ?
